Inhibition data for 71 molecules are collected here from PubChem BioAssay AID602123 (The Scripps Research Institute Molecular Screening Center, 2011).

Structures are written as SMILES. Screen size: about 360,000 compounds; about 1,500 (0.42%) were called active. Only a selection was taken, and actives are over-represented in it overall. Unmarked numbers belong to inactive results. No stated cut-off is given here; in the data, active means inhibition above about 13% (passing the limit was not always enough); inactive means the rest.

In this test the target is Lon protease (Escherichia coli (strain K12)) (UniProt P0A9M0). The experiment in a line: inhibitors of E. coli Lon protease, primary screen, biochemical, fluorescence polarization (AID 602123).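 Further: 0% = enzyme with probe and DMSO and 100% = no enzyme.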 Particulars: purified E. coli Lon protease, at 7.94 µM, hits give high values. In general terms: Fluorescence polarisation rises when a labelled molecule tumbles more slowly, as on binding a larger partner.
Sequence of Lon protease (Escherichia coli (strain K12)) (P0A9M0 whole entry, looked up): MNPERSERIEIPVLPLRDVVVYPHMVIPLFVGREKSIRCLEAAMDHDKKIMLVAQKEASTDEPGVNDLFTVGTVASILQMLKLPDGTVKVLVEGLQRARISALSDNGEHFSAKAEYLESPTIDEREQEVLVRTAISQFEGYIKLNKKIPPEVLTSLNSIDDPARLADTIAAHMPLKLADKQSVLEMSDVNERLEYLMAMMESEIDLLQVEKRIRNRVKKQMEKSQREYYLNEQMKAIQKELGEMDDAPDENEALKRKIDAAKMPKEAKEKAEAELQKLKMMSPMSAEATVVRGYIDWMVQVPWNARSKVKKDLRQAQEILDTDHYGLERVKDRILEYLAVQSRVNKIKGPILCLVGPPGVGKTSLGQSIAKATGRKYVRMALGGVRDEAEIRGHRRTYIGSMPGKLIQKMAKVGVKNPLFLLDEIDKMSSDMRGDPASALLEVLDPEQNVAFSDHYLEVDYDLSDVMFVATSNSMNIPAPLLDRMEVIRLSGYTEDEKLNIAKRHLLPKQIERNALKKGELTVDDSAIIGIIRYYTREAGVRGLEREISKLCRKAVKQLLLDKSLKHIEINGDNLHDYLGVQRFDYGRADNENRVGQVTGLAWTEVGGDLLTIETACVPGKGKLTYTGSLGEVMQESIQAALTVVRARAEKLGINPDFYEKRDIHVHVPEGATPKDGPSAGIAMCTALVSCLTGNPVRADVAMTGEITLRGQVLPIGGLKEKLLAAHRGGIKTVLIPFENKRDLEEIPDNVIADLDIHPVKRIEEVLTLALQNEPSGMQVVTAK
Turning to `CC1=NN(C(=O)CCCc2ccccc2)C(O)(C(F)(F)F)C1` (stereo unspecified), the inhibition (commonly the drop in the measured response relative to a control, in per cent) was -1.58%.

`COc1ccc(C(=O)CCc2ccccc2O)c(OC)c1`: the inhibition is -6.58%. Regarding `COCCN(C(=O)c1ccccc1F)c1c(N)n(Cc2ccccc2)c(=O)[nH]c1=O`, the inhibition was 2.64%.

As to `COc1ccc(OC)c(NC(=O)N[C@H](Cc2ccccc2)C(=O)NN)c1`, the inhibition was -10.1%.

As to `COc1ccc(-c2cc(NC(C)=O)c3ncc(-c4cc(OC)c(OC)c(OC)c4)n3c2)cn1`, the inhibition is 2.07%.

`O=C(COC(=O)CNC(=O)C1CCCCC1)Nc1cccc(F)c1`: the inhibition was -17.9%. Next, `Cn1cc(CCC(=O)NC2CC2)c2ccccc21`: 0.25%; `CC(=O)NC(=S)Nc1ccc(NC(=S)NC(=O)c2ccc([N+](=O)[O-])cc2)cc1`: 21.3% (active). With `Cc1sc(NC(=S)NC(=O)c2cccs2)nc1-c1ccc(CC(C)C)cc1`, the inhibition was -2.21%. For `COC(=O)c1cccc(C(=O)N2CCC(CCC(=O)NCc3ccc(F)cc3)CC2)c1`, the inhibition is -6.42%.

Take `CC(C)(C)OC(=O)N1CCC(C(=O)NNC(=O)c2ccc(Cl)cc2Cl)CC1`: the inhibition was -1.59%.

`NC(=O)c1ccc(NC(=O)COC(=O)c2c3c(nc4ccccc24)/C(=C\c2ccc4c(c2)OCO4)CCC3)cc1`: the inhibition is 183% (active).

For `CC1=C(C(=O)Nc2cccc(C(=O)NCC(C)c3ccccc3)c2)SCCO1` (stereo unspecified), the inhibition is 18.4%.

With `COc1ccc(S(=O)(=O)N2CCOCC2)cc1NC(=O)Cc1c(F)cccc1Cl`, the inhibition was 20.4% (active). `O=C(CCS(=O)(=O)c1ccccc1)NC1CCCC1`: the inhibition was 0.44%.

In the case of `O=C(COC(=O)C12CC3CC(CC(O)(C3)C1)C2)NC12CC3CC(CC(C3)C1)C2`, the inhibition was 14.8% (active). The same measure for `C/C(=N/NC(=O)CSc1ccccn1)c1ccc([N+](=O)[O-])cc1`: -0.59%; for `COCCCn1c(C(=O)NC2CCCCC2)cc2c(=O)n3cccc(C)c3nc21`: -13.7%; for `CCN(CC)C(=O)CSc1nnc(-c2cnccn2)n1-c1ccc(C)cc1`: -8.84%. Next, `CCOC(=O)[C@]12CCCC=C1N(Cc1ccc3c(c1)OCO3)C(=O)[C@H](CC(=O)NCc1cccs1)C2`: 5.92%; `COc1ccc(C(CC(=O)c2ccccc2)S(=O)(=O)c2ccccc2)cc1` (stereo unspecified): -2.33%; `COc1ccc(CCNC(=O)Nc2ccc3c(c2)c(=O)n(C)n3C)cc1OC`: 7.25%.

With `O=C1CCC(=O)N1c1ccc(NCCc2ccccc2F)c([N+](=O)[O-])c1`, the inhibition was 0.67%. `COc1ccc(Nc2nc(-c3cccnc3)nc3ccccc23)cn1`: the inhibition is 51.2% (active). The same measure for `CC1(C)CC(N2CCN(C(c3ccccc3)c3ccccc3)CC2)=CC(=[N+]2CCCCC2)C1`: -3.99%; for `C=CCc1cccc2cc(C(=O)Nc3ccc(NC(C)=O)cc3)c(=O)oc12`: -3.06%; for `Cc1cccn2c(CNCC(C)Oc3cccnc3)c(C(=O)N3CCOCC3)nc12` (stereo unspecified): -6.22%. Consider `O=C1c2ccccc2C(=O)c2c1cccc2N1CCN(Cc2ccccc2)CC1`, for which the inhibition is 5.59%.

Consider `Cc1ccn(C(CC(=O)c2ccc(Br)cc2)C(=O)O)n1` (stereo unspecified), for which the inhibition was 5.2%. The same measure for `CSc1ncccc1C(=O)Nc1nc2ccc(F)cc2s1`: 7.17%; for `Cc1cc2c(cc1C)[n+](C)cn2CC(O)COCC1CC=CCC1` (stereo unspecified): 4.81%; for `CCn1cc(/C=C(\NC(=O)c2ccc(C)cc2)C(=O)NCCN2CCOCC2)c2ccccc21`: -56.3%. The same measure for `COc1ccc(C2c3ccc(O)cc3Oc3ncn(CCCO)c(=N)c32)cc1OC` (stereo unspecified): 58.2% (active).

For `O=C(Cn1cnc2ccccc21)Nc1ccccc1-c1ccccc1`, the inhibition is -15.9%. Next, `CCc1cc2c(=O)c(-c3ccon3)c(N)oc2cc1OC`: -12.2%; `O=c1c2ccccc2nc2n1C(CSCc1cccc(C(F)(F)F)c1)CS2` (stereo unspecified): -0.91%. The same measure for `COc1ccc(OC)c(NC(=O)Cc2cccs2)c1`: 32.4% (active); for `COc1cc(NC(=O)Nc2ccc(C)cc2)cc([N+](=O)[O-])c1`: -13%.

With `C[C@H]1CN([C@@H](C)CO)C(=O)CCCn2cc(nn2)CO[C@@H]1CN(C)S(=O)(=O)c1ccc(-n2cccn2)cc1`, the inhibition is 7.06%. With `CSCCC(NS(=O)(=O)/C=C/c1ccccc1)C(=O)N1CCC(C)CC1` (stereo unspecified), the inhibition is -1.94%. Next, `O=C(COC(=O)Cn1cnc2ccccc21)Nc1cccc2c1C(=O)c1ccccc1C2=O`: 49.2% (active); `O=S(=O)(NC1CCCCC1N1CCN(c2ccccc2F)CC1)c1ccccc1` (stereo unspecified): -9.13%; `CCN(CC(=O)NCc1cccs1)C(=O)c1ccccc1F`: -7.98%.

Consider `CC1CC(C)CN(C(=O)COC(=O)c2ccc3ncsc3c2)C1` (stereo unspecified), for which the inhibition was 0.01%.

In the case of `CCn1cc(C(=O)NCCCN2CCCCCC2)c(=O)c2cc(S(=O)(=O)N3CCc4ccccc4C3)ccc21`, the inhibition was 1.65%.

Turning to `CCN1CCN(CC(=O)c2cc(OC)c(OC)c(OC)c2)CC1`, the inhibition is 7.78%.

As for `Cc1cc(-c2nnc(CCC(=O)NC(c3ccccc3)c3ccccc3)o2)no1`, the inhibition is 5.3%.

For the molecule `COc1ccc(Nc2ccc([N+](=O)[O-])cn2)cn1`, the inhibition was 20.9% (active).

For the molecule `Cc1cc(NS(=O)(=O)c2ccc(NC(=S)NC(=O)c3ccc(F)cc3Cl)cc2)no1`, the inhibition is 2.44%.

Consider `Cn1cc(CCC(=O)N2CCCC(C(=O)c3ccc(C(C)(C)C)cc3)C2)cn1` (stereo unspecified), for which the inhibition is -1.82%. The same measure for `Oc1ccc2ccccc2c1N=Nc1nccs1`: 43.2% (active). Next, `COc1ccc(NCc2nnc(SCc3ccccc3)n2-c2ccc(OC)cc2)cc1`: -3.02%; `CC(C)c1ccc(S(=O)(=O)N2CCN(C(C)C(=O)NC3CCCC3)CC2)cc1` (stereo unspecified): 8.04%; `CC(=O)Nc1ccc(CN2CCN(Cc3ccc(F)c(F)c3)C(CCO)C2)cc1` (stereo unspecified): -13.9%. Consider `CS(=O)(=O)N(C(=O)NC(=O)NC1CCS(=O)(=O)C1)C1CCCCC1` (stereo unspecified), for which the inhibition was -6.98%. For the molecule `CCOC(=O)N1CCN(C(=O)c2cn(C)c3ccc(S(=O)(=O)N(CC)CC)cc3c2=O)CC1`, the inhibition was 1.34%. Next, `CCOCCCNC(=O)C(NC(=O)c1ccccc1O)c1ccccc1` (stereo unspecified): 10.1%; `N#Cc1ccccc1Sc1ccccc1C(=O)OCC(=O)NC1CCCCC1`: -2.35%; `CCC(=O)c1ccc(OCC(=O)N(CC)CC2COc3ccccc3O2)cc1` (stereo unspecified): 5.37%. As for `O=C(Nc1cccc2ccccc12)c1[nH]c(-c2ccccc2)c2c1C(=O)N(C1CC1)C2=O`, the inhibition is -8.53%. The same measure for `CCc1ccccc1NC(=O)CSc1nnc(CCNC(=O)OC(C)(C)C)o1`: 3.77%; for `COc1ccc(CC(=O)Nc2ccc(-c3nnc(-c4ccccc4)o3)cc2)cc1`: 27.1% (active); for `CC(C)NC(=O)N1Cc2cc(C(=O)NCC(F)(F)F)nc(-c3cccc(-c4cc5ccccc5o4)c3)c2[C@@H]1CCO`: 1.84%.

`C/C(CC(O)(/C=N/O)c1ccccc1)=N\O` (stereo unspecified): the inhibition was -3.3%. The same measure for `CCOC(=O)C(=CNNc1ccsc1C(=O)OC)C(=O)OCC`: -2.58%; for `COCc1cc(C(C)=O)ccc1OC`: -3.49%. Next, `Nc1ccccc1/C=N\N=C/c1ccccc1N`: 25.9% (active). For `O=C1C2C3C=CC(C4CC34)C2C(=O)N1/N=C/c1ccc(-c2ccccc2[N+](=O)[O-])o1` (stereo unspecified), the inhibition is 15.8% (active). Next, `O=C(CNCCO)NC12CC3CC(CC(C3)C1)C2`: 1.03%; `COCCOC(=O)c1sc(=S)n(CCOC)c1N`: 18.6% (active); `COc1nc(N(C)C)nc(N2CC(=O)N(CCNS(=O)(=O)c3ccc(C)cc3)C2=N)n1`: -0.47%.
